Some test systems named below: NCI-H23 lung; NCI-H226 lung; NCI-H322M lung; HOP-62 NSCLC; NCI-H460 lung; NCI-H522 lung; 786-0 renal; COLO 205 colon; A549/ATCC NSCLC; HOP-92 NSCLC.
Assay in all cases: NCI-60 one-dose screen, 48 h (100 = growth as untreated, 0 = no growth, -100 = all killed)
Conditions in all cases: 10 µM unless noted

Results on 14 compounds are retold here after PubChem BioAssay (NCI).

Each structure is given as a SMILES string. About 83,000 compounds went through this panel and 20% of them were active in at least one assay; those are over-represented in the sample as a whole.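 The test compound was applied at a single concentration to cells in 96-well plates for 48 hours, and percent growth was recorded.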 Unmarked numbers belong to inactive results. The source made the active and inactive calls. How the source made its calls: active means growth percent below 10; inactive means the rest.

As to `CC1(C)OCC(COC(c2ccccc2)(c2ccccc2)c2ccccc2)O1` (stereo not given), the growth is 104% in the experiment with NCI-H23 lung; 92.1% with NCI-H226 lung; 92.2% in the experiment with NCI-H322M lung; 96.1% in the experiment with HOP-62 NSCLC; 104% in the experiment with NCI-H460 lung; 88.8% with NCI-H522 lung. The growth in the experiment on 786-0 renal is 104%; with COLO 205 colon, 109%.

As to `O=C1Nc2ccc(Br)cc2C1=O`, the growth in the experiment with NCI-H23 lung was 97.5%; in the experiment on NCI-H226 lung, 93.3%; in the experiment on NCI-H322M lung it was 102%; in the experiment with HOP-62 NSCLC, 100%; in the experiment with NCI-H460 lung, 102%; in the experiment with NCI-H522 lung it was 99.8%. For the same compound, the growth in the experiment on 786-0 renal was 109%; in the experiment on COLO 205 colon, 106%.

With `CCCCCCCCCCCCNCCCc1ccccc1`, the growth in the experiment on NCI-H23 lung is 89.2%; with NCI-H226 lung, 96.6%; in the experiment with NCI-H322M lung, 91.1%; with HOP-62 NSCLC, 95%; with NCI-H460 lung, 83.9%; in the experiment on NCI-H522 lung, 63.6%. Also, the results for the growth in the experiment on 786-0 renal and with COLO 205 colon were 69.4% and -50.8% (active), respectively.

In the case of `Cc1ccc(NC2=CC(=O)C(=O)c3ccccc32)cc1`, the growth was -31.2% (active) in the experiment on NCI-H23 lung; -67.9% (active) with NCI-H226 lung; -12.5% (active) in the experiment with NCI-H322M lung; -86.2% (active) with HOP-62 NSCLC; 5.26% (active) in the experiment with NCI-H460 lung; 18.8% in the experiment on NCI-H522 lung. Further, the growth is -36.5% (active) in the experiment with A549/ATCC NSCLC, 34.8% in the experiment with 786-0 renal and -68.5% (active) in the experiment with COLO 205 colon.

`O=C(c1ccccc1)N(CCCl)C(=O)N(CCCl)C(=O)c1ccccc1`: the growth in the experiment on NCI-H23 lung was 93.7%; in the experiment on NCI-H226 lung it was 93.7%; with NCI-H322M lung, 90.2%; in the experiment with HOP-62 NSCLC it was 91.5%; in the experiment with NCI-H460 lung it was 108%; in the experiment with NCI-H522 lung, 85.7%. Moreover, the figures for the growth with A549/ATCC NSCLC, with 786-0 renal and in the experiment with COLO 205 colon were 95.7%, 103% and 99.9%, respectively.

In the case of `OC(c1cc2ccc(C(F)(F)F)cc2c2cc(C(F)(F)F)ccc12)C1CCCCN1` (stereo not given), the growth with NCI-H23 lung was -95.8% (active); in the experiment with NCI-H226 lung, -71.4% (active); in the experiment with NCI-H322M lung, -91.5% (active); in the experiment on HOP-62 NSCLC, -100% (active); in the experiment on NCI-H460 lung, -100% (active); in the experiment with NCI-H522 lung it was -87.7% (active). For the same compound, the growth in the experiment on A549/ATCC NSCLC is -97% (active); with 786-0 renal, -85% (active); in the experiment with COLO 205 colon, -100% (active).

Take `CC(C)c1ccc(Nc2n[nH]c(=S)s2)cc1`: the growth in the experiment on NCI-H23 lung is 87.1%; in the experiment with NCI-H226 lung, 105%; with NCI-H322M lung, 102%; in the experiment with HOP-62 NSCLC it was 99.4%; with NCI-H460 lung, 114%; with A549/ATCC NSCLC, 101%. The growth with 786-0 renal is 96.8%.

`CCCCCCCCCCCCCCCCCC[S+](C)CC` (stereo not given): the growth was 36.3% in the experiment on NCI-H23 lung; 17.5% with NCI-H226 lung; 15.6% in the experiment on HOP-62 NSCLC; 33.6% with NCI-H460 lung; 27.3% with HOP-92 NSCLC; 30.2% in the experiment with NCI-H522 lung. Besides, the growth with A549/ATCC NSCLC was 42.3%; in the experiment on 786-0 renal it was 29.1%; in the experiment with COLO 205 colon it was -38% (active).

Regarding `Nc1ccc(C(=O)/C=C/c2ccccc2)cc1`, the growth in the experiment on NCI-H23 lung is 96.5%; in the experiment on NCI-H226 lung, 105%; in the experiment on NCI-H322M lung, 90.8%; in the experiment on NCI-H460 lung, 100%; in the experiment with HOP-92 NSCLC, 88.3%; with NCI-H522 lung, 80.8%. Also, the growth was 91.5% in the experiment on A549/ATCC NSCLC, 86.2% in the experiment on 786-0 renal and 119% in the experiment with COLO 205 colon.

As for `Oc1ccc(Cl)cc1C(c1cc(Cl)ccc1O)C(Cl)(Cl)Cl`, the growth in the experiment with NCI-H23 lung is -25.2% (active); in the experiment with NCI-H226 lung, 22.5%; in the experiment with NCI-H322M lung it was 27.7%; in the experiment on HOP-62 NSCLC it was 14.1%; in the experiment with NCI-H460 lung, -12% (active); in the experiment on A549/ATCC NSCLC, 28.7%. For the same compound, the growth in the experiment with 786-0 renal was 15.2%; in the experiment with COLO 205 colon it was 49.4%.

With `CCN(CC)CCNC(Cc1ccccc1)c1ccc(OCc2ccccc2)cc1` (stereo not given), the growth was 88.2% in the experiment with NCI-H226 lung; 92.8% with HOP-62 NSCLC; 65.1% in the experiment with NCI-H460 lung; 6.39% (active) in the experiment with HOP-92 NSCLC; 73.6% with NCI-H522 lung; 57.4% in the experiment with 786-0 renal. Besides, in the experiment on COLO 205 colon, the growth is 54.2%.

Consider `O=C(c1ccccc1)C(O)C(Br)(CBr)c1ccccc1` (stereo not given), for which the growth is 74.9% in the experiment on NCI-H23 lung; 90.2% in the experiment on NCI-H226 lung; 101% in the experiment with NCI-H322M lung; 107% in the experiment with HOP-62 NSCLC; -30.8% (active) in the experiment with NCI-H522 lung; 88.5% in the experiment on A549/ATCC NSCLC. Besides, the growth is 105% in the experiment on 786-0 renal and 120% with COLO 205 colon.

Regarding `O=[N+]([O-])c1ccc(N2CCN(Cc3ccccc3)CC2)c2c1no[n+]2[O-]`, the growth was 13% in the experiment on NCI-H23 lung; 69.7% with NCI-H322M lung; -31.7% (active) in the experiment with HOP-62 NSCLC; -70.8% (active) in the experiment with NCI-H460 lung; 25.6% in the experiment on HOP-92 NSCLC; -74.1% (active) in the experiment on NCI-H522 lung. Moreover, the growth is -40.2% (active) in the experiment with A549/ATCC NSCLC, -4.19% (active) in the experiment with 786-0 renal and -88.2% (active) in the experiment on COLO 205 colon.

As for `CCCCCC/C=C1\CCC(CN2CCCC2)C1=O` (stereo not given), the growth was 99.9% in the experiment with NCI-H23 lung; 95.5% in the experiment with NCI-H226 lung; 106% with NCI-H322M lung; 102% in the experiment on NCI-H460 lung; 93.5% in the experiment with NCI-H522 lung; 93% in the experiment on A549/ATCC NSCLC. Moreover, the growth with 786-0 renal is 77.4%.
